Experimental findings from PubChem BioAssay (Tox21) are described below.

Records with an inconclusive call do not appear. A call without a number means that no potency is given here. A number with no mark means an inactive call. Activity calls are given as the source filed them. Calls follow the shape of the full dose curve.

In the assay the target is Progesterone receptor (Homo sapiens) (UniProt P06401). The experiment in a line: qHTS assay to identify small molecule agonists of the progesterone receptor (PR) signaling pathway (AID 1346784). Also: nearly all actives have a fitted effect of over 30% in size. As to conditions: PR-UAS-bla HEK293T, beta-lactamase FRET ratio, 16 h; series mostly up to 92.4 µM. The text has this: U.S. Tox21 Program National Center for Advancing Translational Sciences [NCATS] NIH Chemical Genomics Center [NCGC] U.S. Environmental Protection Agency [EPA] National Institutes of Environmental Health Sciences [NIEHS] National Toxicology Program [NTP] U.S. Food and Drug Administration [FDA] […] Endocrine disrupting chemicals (EDCs) and their interactions with steroid hormone receptors like PR causes disruption of normal endocrine function. To identify the compounds that activate PR signaling, a PR-UAS-bla GripTite cell line i.e. PR-UAS-bla HEK 293T (Invitrogen, Carlsbad, CA, USA) containing a beta-lactamase reporter gene under the control of an Upstream Activator Sequence (UAS) was used to screen Tox21 10K compound library.
Chain of Progesterone receptor (Homo sapiens) (P06401 whole entry, looked up): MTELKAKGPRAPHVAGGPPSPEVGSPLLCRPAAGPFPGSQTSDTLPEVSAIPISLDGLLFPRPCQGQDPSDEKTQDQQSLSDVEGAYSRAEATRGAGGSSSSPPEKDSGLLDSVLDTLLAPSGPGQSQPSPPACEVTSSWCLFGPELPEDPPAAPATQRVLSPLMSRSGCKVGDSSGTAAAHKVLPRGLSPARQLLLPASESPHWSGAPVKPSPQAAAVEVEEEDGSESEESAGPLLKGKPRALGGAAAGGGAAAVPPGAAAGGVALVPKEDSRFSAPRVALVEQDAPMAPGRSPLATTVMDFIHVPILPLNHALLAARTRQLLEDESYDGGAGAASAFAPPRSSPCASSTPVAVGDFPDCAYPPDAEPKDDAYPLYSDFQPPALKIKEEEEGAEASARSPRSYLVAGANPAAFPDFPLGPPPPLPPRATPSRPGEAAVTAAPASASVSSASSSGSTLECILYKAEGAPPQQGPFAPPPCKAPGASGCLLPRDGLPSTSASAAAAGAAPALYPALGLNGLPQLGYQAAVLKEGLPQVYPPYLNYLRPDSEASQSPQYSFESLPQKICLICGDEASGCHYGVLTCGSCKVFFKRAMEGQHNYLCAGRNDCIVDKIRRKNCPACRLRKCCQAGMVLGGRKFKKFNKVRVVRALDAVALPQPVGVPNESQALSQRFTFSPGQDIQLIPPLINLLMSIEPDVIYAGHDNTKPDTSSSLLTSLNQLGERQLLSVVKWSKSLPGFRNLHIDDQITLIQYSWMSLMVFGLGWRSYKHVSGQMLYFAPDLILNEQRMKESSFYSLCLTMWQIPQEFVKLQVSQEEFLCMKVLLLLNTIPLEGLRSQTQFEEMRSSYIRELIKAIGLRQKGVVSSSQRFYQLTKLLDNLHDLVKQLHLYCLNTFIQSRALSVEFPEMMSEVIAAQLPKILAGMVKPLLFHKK
Tox21 Assay Protocol Summary: PR-UAS-bla HEK 293T cells were dispensed at 3,000 cells/5 uL of assay medium containing 2% charcoal stripped FBS per well into black wall/clear-bottom 1536-well plates using a Multidrop Combi (ThermoFisher Scientific, Waltham, MA) dispenser. After the assay plates were incubated at a 37C and 5% CO2 for 6hr, 23 nL of compounds dissolved in DMSO, positive controls or DMSO only was transferred to the assay plate by a Pintool station (Kalypsys, San Diego, CA). The plates were incubated at 37C and 5% CO2 for 16hr. Then 1 uL of LiveBLAzer B/G FRET substrate was added using a BioRAPTR FRD (Flying Reagent Dispenser, Aurora Discovery, San Diego, CA). After the plates were incubated at room temperature for 2 hours, fluorescence intensity was measured by an Envision plate reader (PerkinElmer, Shelton, CT).
In general terms: qHTS replaces the single test concentration by a dilution series.
Turning to `C/C=C/C=C/CO`, the Potency entry was “inactive”.
On to `CCC(Cl)CCC(Cl)C(Cl)CC(Cl)C(Cl)C(Cl)CCl` (stereo not given), for which the Potency entry was “inactive”.
On the same count and under the same terms, the value for `CN1C[C@H]2c3ccccc3Oc3ccc(Cl)cc3[C@@H]2C1` was “inactive”; that for `CCCCCCOC(=O)NC(=N)c1ccc(NCc2nc3cc(C(=O)N(CCC(=O)OCC)c4ccccn4)ccc3n2C)cc1` was “inactive”; that for `C#CCN(C)CCCOc1ccc(Cl)cc1Cl` was “inactive”.
For `CCOC(=O)c1cccnc1`, the Potency entry was “inactive”.
On the same count and under the same terms, with `COC(=O)C1=C(C)NC(COC(N)=O)=C(C(=O)OC(C)C)C1c1cccc(Cl)c1Cl` (stereo not given) the entry was “inactive”; with `C#Cc1cccc(Nc2ncnc3cc(OCCOC)c(OCCOC)cc23)c1`, “inactive”; with `CCCCC/C=C\C/C=C\CCCCCCCC(=O)NC(C)c1ccccc1` (stereo not given), “inactive”.
On to `CN(Cc1ccc(C(C)(C)C)cc1)Cc1cccc2ccccc12`, for which the Potency entry is “inactive”.
On the same count and under the same terms, the value for `COc1ccc(C(=O)N2CCN(CC(=O)N3CCOCC3)CC2)cc1` was “inactive”.
On the same count and under the same terms, the value for `Cc1ccc(N=Nc2c(O)c(C(=O)O)cc3ccccc23)c(S(=O)(=O)O)c1` was “inactive”; that for `C=C(C)C(=O)OCCO` was “inactive”.
Still for that read-out and setting: the value for `O=[N+]([O-])c1cccc(S(=O)(=O)O)c1` was “inactive”.
As for `C/C=C/C(=O)CC`, the activation is 0.707% [at 19 µM].
Regarding `Cc1cccc(C)c1NC(=O)CN(CC(=O)O)CC(=O)O`, the Potency entry is “inactive”.
Regarding `CC[N+](C)(CC)CCOC(=O)C(O)(c1ccccc1)C1CCCCC1` (stereo not given), the Potency result was “inactive”.
On the same count and under the same terms, the value for `CCOC(=O)NCCOc1ccc(Oc2ccccc2)cc1` was “inactive”.
Same read-out and setting: the value for `Cc1ccc(C(C)OC(=O)C2(C)CCC(C(=O)O)C2(C)C)cc1` (stereo not given) was “inactive”; that for `CCCCCCCCCCCCCCCCOS(=O)(=O)O` was “inactive”.
Still for that read-out and setting: the value for `COCC(C)OC(C)=O` (stereo not given) was “inactive”.
As for `CCOC(=O)C(O)c1ccccc1` (stereo not given), the Potency entry is “inactive”.
Turning to `O=C1CCC(=O)O1`, the Potency entry is “inactive”.
On the same count and under the same terms, the value for `CCCCCCCCCCCCCCCCCCOS(=O)(=O)O` was “inactive”.
On to `COc1cc(Cl)ccc1Oc1ccc(Cl)cc1Cl`, for which the Potency entry was “inactive”.
Take `CCn1cc(C(=O)O)c(=O)c2cnc(N3CCNCC3)nc21`: the Potency entry is “inactive”.
Same read-out and setting: with `CCN(CC)CCOC(=O)C(c1ccccc1)C1CCCCC1` (stereo not given) the entry was “inactive”; with `C=CC(=O)OCCOCCOCCOCCOC(=O)C=C`, “inactive”; with `Nc1ccc([N+](=O)[O-])c(C(F)(F)F)c1`, “inactive”.
Take `COc1ccc(-c2nc3ccc(C4=NNC(=O)CC4C)cc3[nH]2)cc1` (stereo not given): the Potency result is “inactive”.
`CC(CSC(=O)c1ccccc1)C(=O)N1C[C@@H](Sc2ccccc2)C[C@H]1C(=O)O` (stereo not given in full): the activation is -0.419% [at 19 µM].
Consider `COC(C)OC`, for which the Potency entry is “inactive”.
On the same count and under the same terms, with `Cc1ncc(CO)c(C=O)c1O` the entry was “inactive”; with `Cc1c(N)cccc1[N+](=O)[O-]`, “inactive”.
Turning to `O=C(O)CC(=O)C(=O)O`, the Potency entry is “inactive”.
The same measure, in the same setting: the value for `CC(=O)[O][Al]` was “inactive”; that for `CN(C)C(=O)NC1(c2ccccc2)CCN(CC[C@@]2(c3ccc(F)c(F)c3)CN(C(=O)c3ccccc3)CCO2)CC1` was “inactive”.
For the compound `CCOC(=O)COC(=O)c1cc(Oc2ccc(C(F)(F)F)cc2Cl)ccc1[N+](=O)[O-]`, the Potency entry is “inactive”.
The same measure, in the same setting: with `O=S(=O)(Oc1ccc(Cl)cc1)c1ccccc1` the entry was “inactive”.
On the same count and under the same terms, with `O=C(OCCCCCCOC(=O)c1ccccc1)c1ccccc1` the entry was “inactive”.
